Laboratory results published in PubChem BioAssay AID504652 (National Center for Advancing Translational Sciences (NCATS), 2011).
In all, about 360,000 compounds went through this assay and about 11,000 (3.1%) were called active. This is one part of a sample in which actives are shown more often than they occur. Values without a mark were called inactive. No stated cut-off is given here; in the data, active means activity change below about -30%; inactive means the rest.

biological target: D(1A) dopamine receptor (Homo sapiens) (UniProt P21728); assay: Antagonist of Human D 1 Dopamine Receptor: qHTS; details: HEK293 TREx D1 cells, calcium flux, dopamine EC80; at 10 µM; active compounds read low
Sequence (P21728 whole entry, looked up): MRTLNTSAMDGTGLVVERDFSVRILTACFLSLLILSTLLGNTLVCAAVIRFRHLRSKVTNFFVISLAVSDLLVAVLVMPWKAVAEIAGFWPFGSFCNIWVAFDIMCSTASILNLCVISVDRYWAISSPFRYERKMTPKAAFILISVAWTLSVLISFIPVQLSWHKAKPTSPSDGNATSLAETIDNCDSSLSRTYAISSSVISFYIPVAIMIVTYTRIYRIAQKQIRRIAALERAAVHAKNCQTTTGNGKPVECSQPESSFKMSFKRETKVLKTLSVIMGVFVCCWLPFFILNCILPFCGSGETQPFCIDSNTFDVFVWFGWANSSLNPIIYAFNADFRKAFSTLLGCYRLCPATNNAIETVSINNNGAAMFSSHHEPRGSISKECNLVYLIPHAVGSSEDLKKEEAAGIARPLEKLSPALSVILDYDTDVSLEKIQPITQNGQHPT
Description: Dopamine receptors (DARs) are involved in the etiology and/or therapy of a number of neuropsychiatric and endocrine disorders. For instance, all receptor-based antiparkinsonian drugs work via stimulating the […] DAR subtype whereas all FDA-approved antipsychotic agents are antagonists of this receptor. […] There are three different types of allosteric modulators that we are seeking, two of which will stimulate or augment receptor signaling, allosteric agonists and potentiators, while the third, allosteric antagonists, will attenuate receptor signaling. The present primary screening assay measures compound antagonism after an EC80 addition of dopamine by tracking calcium flux in a […], inducible Hek293 Trex D1 cell line. NIH Chemical Genomics Center [NCGC] NIH Molecular Libraries Probe Centers Network [MLPCN] MLPCN Grant: NS064831-01 Assay Submitter (PI): David Sibley
Freshly passaged cells are plated in 1536 well black, clear bottom plates at a density of 4000 cells/well in 3 ul of complete media containing 1x tetracycline inducer. After an overnight incubation at 30 C in 5% CO2, cells are loaded with 2 ul of the no wash Calcium Assay Kit (ABD Bioquest) and incubated at room temperature for 30 to 90 minutes. Agonist read: A 10 cycle (1 second/cycle) baseline measurement is taken and then the FDSS online 1536 pintool delivers 23 nl of compound library (as well as dopamine controls) to the plate. The plate is measured for kinetically at 1 cycle/sec for 180 seconds. Following the 180 second read, 1 ul of an EC80 (negative modulation assay) is delivered by an onboard pipette head. Measurements are taken kinetically for an additional 180 seconds.
On the % scale 0 is the no-effect control and ±100 the full control effect.

Point of comparison: `O=C(OCC(=O)N1CCN(C(=O)c2ccco2)CC1)c1ccc(Cl)c(Cl)c1`, activity change, negative = inhibition -10.9%. Against it:
- COc1cccc(C(c2c(O)cc(C)n(Cc3ccco3)c2=O)N2CCN(c3ccccc3)CC2)c1 (configuration not stated) — higher, 4.67%
- COc1ccc(N2CCN(CCNC(=O)c3nnc(Cc4c(F)cccc4Cl)o3)CC2)cc1 — higher, 5.46%
- Cc1ccc(CCNC(=O)c2nnc(Cc3cccc(F)c3)o2)cc1 — higher, -1.29%
- Cc1ccc(CCNC(=O)c2ccc(CS(=O)(=O)Cc3cccc(C)c3)o2)cc1 — higher, -10.5%
- O=C(c1ccco1)N1CCN(C(=O)C2CC(c3ccc(F)cc3)=NO2)CC1 (configuration not stated) — higher, -3.06%
- COc1ccccc1CN1CCC(CNC(=O)c2cnn(-c3ccccc3Cl)c2C2CCN(C(=O)OC(C)(C)C)CC2)CC1 — higher, -9.9%
- COc1ccccc1C(=O)OCc1cc(=O)n2nc(-c3cccs3)sc2n1 — lower, -28%
- O=C(CCS(=O)(=O)c1ccc2c(c1)NC(=O)CO2)Nc1cccc(C(F)(F)F)c1 — higher, 1.28%
- Clc1cc(-c2ccc(/C=N/n3cnnc3)o2)ccc1Br — higher, -8.28%
- Brc1cc(/C=N/n2cnnc2)oc1Br — higher, -2.4%
- Cn1c(=O)nc2n(-c3ccc(Br)cc3)c3cccc(Cl)c3cc-2c1=O — lower, -15.6%
- CCOc1ccc(N2CC(c3nc4ccccc4n3CCOc3ccc(OC)cc3)CC2=O)cc1 (configuration not stated) — higher, -7.94%
- CCc1ccccc1N1CC(c2nc3ccccc3n2CCCCOc2ccccc2)CC1=O (configuration not stated) — lower, -13.7%
- COc1ccc(OC)c(CNC(=O)c2c3c(nc4ccccc24)C(=O)N(C2CCCCC2)C3)c1 — higher, 18.9%
- COc1ccccc1OCCC(=O)OCC(=O)NC(=O)NC(C)(C)C — higher, -0.18%
- CC(C)(C)NC(=O)NC(=O)COC(=O)Cc1c(F)cccc1Cl — lower, -21%
- CCOc1cc(/C=C(\C#N)C(=O)Nc2ccccc2C)ccc1OCc1cc(=O)n2nc(CC)sc2n1 — higher, 4.8%
- CCOC(=O)c1cccc(NS(=O)(=O)c2cn(C)c(C)n2)c1 — higher, 0.648%
- CCOc1ccccc1N(CC)C(=O)c1cc2ccc3cccnc3c2[nH]1 — higher, 15.7%
- CCOc1ccccc1CNC(=O)Nc1cn(CC(C)C)c(=O)c2ccccc12 — higher, -9.18%
- CNC(=O)CN1C(=O)c2cccnc2Sc2ccccc21 — higher, 2.47%
- COc1ccc(CCNC(=O)c2ccc3c(c2)sc2nc(-c4ccc(C)cc4)cn23)cc1OC — higher, -5.29%
- COc1cc(NS(=O)(=O)c2ccc(NC(=S)NC(=O)c3ccc(Br)cc3)cc2)ncn1 — higher, -8.88%
- COc1cc(NS(=O)(=O)c2ccc(NC(=O)CN3C(=O)c4ccccc4C3=O)cc2)ncn1 — higher, 11.7%
- CC1CCCCN1Cc1c(O)ccc2c(=O)c(-c3cccc(Cl)c3)c(C(F)(F)F)oc12 (configuration not stated) — higher, 8.91%
- CCOc1ccc(C(NC(=O)c2cc(OC)c(OC)c(OC)c2)c2cc(Cl)c3cccnc3c2O)cc1 (configuration not stated) — higher, 1.85%
- CCOCCCNC(=O)c1ccc2nc(CCc3ccccc3)oc2c1 — higher, -1.1%
- CCOc1cccc(NC(=O)c2ccc(F)c(S(=O)(=O)N(CC)c3cccc(C)c3)c2)c1 — higher, 16.1%
- CC1=C(C(=O)OCc2ccc(C)cc2)C(c2c(Cl)cccc2Cl)CC(=O)N1 (configuration not stated) — higher, 4.89%
- COc1cc(NC(=O)COc2ccccc2Cl)ccc1NC(=O)C(C)C — higher, 0.361%
- CCC(=O)N1CCN(c2ccccc2NC(=O)COc2cccc(C)c2C)CC1 — higher, 3.4%
- Cc1ccc(C)c(CN2C(=O)c3ccccc3S(=O)c3ccc(C(=O)N4CCOCC4)cc32)c1 (configuration not stated) — higher, 1.36%
- COc1ccc(OCC(=O)Nc2cccc(C(=O)OCc3cc(=O)n4nc(C)sc4n3)c2)cc1 — higher, -3.25%
- CCOc1ccc(-n2c(C)nc3c(cnn3-c3ccc(C)cc3)c2=O)cc1 — higher, 10.9%
- COc1cc(C(=S)N2CCOCC2)cc(OC)c1OC(=O)c1cc([N+](=O)[O-])cc([N+](=O)[O-])c1 — higher, -2.9%
- COc1cc(C(=S)N2CCOCC2)cc(OC)c1OC(=O)c1ccc([N+](=O)[O-])cc1[N+](=O)[O-] — lower, -16.4%
- O=C(Nc1c(-c2ccc(F)cc2)nc2ccccn12)c1cccc(F)c1 — higher, -0.545%
- N#CN1CCC(NC(=O)c2ccc(F)cc2)CC1 — lower, -14.9%
- O=C(Nc1ccc(OC(F)(F)F)cc1)c1cc2c(=O)n3ccccc3nc2s1 — higher, -3.02%
- CCOc1ccc(N(C)S(=O)(=O)c2cc(-c3cnc(C)o3)ccc2OC)cc1 — higher, -5.97%
- Oc1ccc(-n2nnnc2SCc2c(F)cccc2Cl)cc1 — lower, -17.7%
- COc1ccc(-n2nnnc2SCC(=O)c2ccc(OC)c(OC)c2)cc1 — higher, 16.4%
- COc1ccc(CCNc2nc3c(-c4cccc(F)c4)nnn3c3ccccc23)cc1OC — higher, 1.83%
- CN1CCN(C(=O)/C(=C\c2ccc3c(c2)OCO3)NC(=O)c2cccs2)CC1 — higher, -1.26%
- Cc1ccc(C(=O)N/C(=C/c2cccs2)C(=O)N2CCCCC2)cc1 — higher, -1.28%
- CCOc1ccc(CNC(=O)c2ccc3c(c2)nnn3C2CCCC2)cc1 — lower, -28.9%
- Cc1ccc(-c2nn(CCC(=O)Nc3ccc(OC(F)(F)F)cc3)c(=O)c3ccccc23)cc1 — lower, -11%
- COc1ccc(NC(=O)Nc2cccc(-c3noc(C)n3)c2)cc1 — higher, 8.89%
- Cc1ccc(NC(=O)Nc2ccc3oc(C)nc3c2)cc1 — higher, -1.61%
- Cc1ccc(C)c(Cn2c(C)c(CNCc3ccc(F)cc3)c(C(=O)O)c2C)c1 — higher, -10.2%
- O=C(NCc1ccco1)/C(=C/c1cccc([N+](=O)[O-])c1)NC(=O)c1ccco1 — higher, -9.94%
- O=C(NCc1ccco1)c1ccc([N+](=O)[O-])cc1Cl — higher, -6.24%
- O=[N+]([O-])c1cccc(S(=O)(=O)NCc2ccccn2)c1 — higher, 8.53%
- O=C(NCc1ccncc1)c1cccc(NS(=O)(=O)c2ccc(F)c(F)c2)c1 — higher, -6.23%
- CCOC(=O)c1c(NC(=O)COc2cc(C)ccc2C(C)C)sc(C)c1C — higher, 8.46%
- c1ccc(-c2ccccc2OCCN2CCCCC2)cc1 — higher, 8.41%
- CC1CN(CCCOc2ccccc2-c2ccccc2)CC(C)O1 (configuration not stated) — higher, 13.9%
- CC1CN(C(=O)N2CCC(C(=O)NCc3cccs3)CC2)c2ccccc2O1 (configuration not stated) — higher, -3.92%
- COc1ccc(NC(=O)CCNS(=O)(=O)c2ccc3c(c2)CCCC(=O)N3)cc1Cl — higher, 1.62%
- O=S(=O)(Nc1cccc2cccnc12)c1cccc2cccnc12 — higher, -7.95%
- O=S(=O)(NCCOc1cccc2cccnc12)c1ccc(F)cc1 — higher, 6.87%
- CC(CNC(=O)c1nnc(Cc2cccc(F)c2)o1)c1ccccc1 (configuration not stated) — higher, 0.636%
- Cc1cc2oc(C(=O)N(Cc3ccc(Cl)cc3)Cc3ccco3)c(C)c2cc1Cl — higher, -1.03%
- CCCOc1ccc(-c2cccc(NS(=O)(=O)c3ccccc3)c2)nn1 — lower, -24.2%
- CCNS(=O)(=O)c1cc(-c2nnc(Nc3cccc(C(F)(F)F)c3)c3ccccc23)ccc1C — higher, -6.09%
- Cc1ccc2nc(COc3ccc(NC(=O)COc4ccccc4F)cc3)cc(=O)n2c1 — higher, 0.203%
- COc1cccc(COc2ccc(N(C)S(=O)(=O)c3ccccc3)cc2)c1 — higher, -1.51%
- CSc1ccc(CCNC(=O)c2ccc3c(c2)nc2n3CCOC2)cc1 — higher, 11.3%
- CCCN1CCN(CCCNC(=O)c2ccc3nc(Cc4ccccc4)oc3c2)CC1 — higher, -1.19%

With `O=C(NCCCN1CCN(c2cccc(Cl)c2)CC1)c1nnc(Cc2ccc(F)cc2Cl)o1` the activity change, negative = inhibition was -33.5% (active).
In the case of `O=C(c1ccco1)N1CCN(C(=O)C2CC(c3ccc(Cl)c(Cl)c3)=NO2)CC1` (configuration not stated), the activity change, negative = inhibition is reported as -36.7% (active).
In the case of `Cc1ccc(Cl)cc1-c1ccc(/C=N/n2cnnc2)o1`, the activity change, negative = inhibition is reported as -37.1% (active).
In the case of `COc1ccc(OCCCn2c(C3CC(=O)N(c4ccc(F)cc4)C3)nc3ccccc32)cc1` (configuration not stated), the activity change, negative = inhibition is reported as -46.1% (active).
With `CC(C)(C)NC(=O)NC(=O)COC(=O)Cc1ccc(Cl)cc1Cl` the activity change, negative = inhibition was -36.3% (active).
`CCOc1ccccc1N(CC)C(=O)Nc1cn(C)c(=O)c2ccccc12` was tested, and the activity change, negative = inhibition was -33.9% (active).
`COc1cc(NS(=O)(=O)c2ccc(NC(=O)c3ccc(S(=O)(=O)N4CCCCC4)cc3)cc2)ncn1` was tested, and the activity change, negative = inhibition was -62.1% (active).
`Cc1ccccc1OCC(=O)Nc1ccc(N2CCN(C(=O)C(C)C)CC2)c(Cl)c1` was tested, and the activity change, negative = inhibition was -31% (active).
`COc1cc([N+](=O)[O-])cc([N+](=O)[O-])c1NC(=O)N1CCOCC1` was tested, and the activity change, negative = inhibition was -32.7% (active).
For `COc1ccc(CSc2nnnn2-c2ccc(O)cc2)cc1F`, the activity change, negative = inhibition was -36.7% (active).
For `CN1CCN(C(=O)/C(=C\c2cccs2)NC(=O)c2cccs2)CC1`, the activity change, negative = inhibition was -40.4% (active).
`COc1ccc(NC(=O)Nc2ccc3nsnc3c2)cc1` was tested, and the activity change, negative = inhibition was -36.6% (active).
In the case of `O=C(NCc1ccncc1)c1ccc(NS(=O)(=O)c2cccc([N+](=O)[O-])c2)cc1`, the activity change, negative = inhibition is reported as -49% (active).
In the case of `O=C(NCc1ccco1)c1ccc(NS(=O)(=O)c2cccc([N+](=O)[O-])c2)cc1`, the activity change, negative = inhibition is reported as -51.9% (active).
`CC1CCCN(CCOCCOc2ccccc2-c2ccccc2)C1` (configuration not stated) was tested, and the activity change, negative = inhibition was -48.5% (active).
With `O=S(=O)(NCCc1ccc(F)cc1)c1cccc2cccnc12` the activity change, negative = inhibition was -44.7% (active).
For `Cc1ccc2nc(COc3ccc(N(C)S(=O)(=O)c4ccccc4)cc3)cc(=O)n2c1`, the activity change, negative = inhibition was -32.1% (active).
